nsP2pro primary – Primary qHTS for inhibitors of NSP2Pro chikungunya virus (CHIKV); hit rate 1.1% among 31,000; FRET peptide cleavage, nsP2pro, fluorescence 1 h; Potency, µM (highest dose often 24.9 µM), inactives show at the top dose activity change, negative = inhibition, usual class: inhibitors; also: nearly all actives have a fitted effect of over 60% in size
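Purified recombinant nsP2pro (150 nM final) in 10 mM Tris-HCl pH 8.0 with 0.01% Tween 20 was preincubated 15 min at room temperature with compound (7 concentrations, up to 25 uM). FRET peptide 2 substrate (2.5 uM final) was then added; fluorescence was read after 1 h.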
CHIKV nsP2 cell – Secondary cell base assay for inhibitors of NSP2Pro Chikungunya virus (CHIKV). hit rate 10% among 450. AID 1964100, 2024. cell-based CHIKV nsP2 protease reporter assay. Potency, µM (doses to about 51.1 µM), without a hit: at the highest dose activity change, negative = inhibition, actives largely listed as inhibitors. shares compounds with nsP2pro primary; also: nearly all actives have a fitted effect of over 70% in size
Target sequence (Q8JUX6 220-798 limits assumed): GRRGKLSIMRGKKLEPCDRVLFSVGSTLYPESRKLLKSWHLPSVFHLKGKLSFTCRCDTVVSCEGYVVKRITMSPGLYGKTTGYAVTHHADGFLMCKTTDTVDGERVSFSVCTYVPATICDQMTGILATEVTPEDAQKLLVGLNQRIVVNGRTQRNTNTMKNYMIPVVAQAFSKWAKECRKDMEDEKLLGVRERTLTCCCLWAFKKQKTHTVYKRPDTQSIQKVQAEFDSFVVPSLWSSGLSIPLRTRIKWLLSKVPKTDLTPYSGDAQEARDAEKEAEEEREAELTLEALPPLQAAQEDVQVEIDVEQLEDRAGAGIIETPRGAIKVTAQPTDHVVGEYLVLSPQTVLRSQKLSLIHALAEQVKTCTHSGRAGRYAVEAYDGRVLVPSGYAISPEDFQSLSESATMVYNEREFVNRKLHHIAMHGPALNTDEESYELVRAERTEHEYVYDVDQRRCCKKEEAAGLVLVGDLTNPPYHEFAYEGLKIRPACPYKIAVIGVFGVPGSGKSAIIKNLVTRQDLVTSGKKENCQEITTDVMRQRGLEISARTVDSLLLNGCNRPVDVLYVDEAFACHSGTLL
CHIKV NSP2 FL – Selectivity profile for inhibitors of NSP2Pro chikungunya virus (CHIKV): Full length NSP2 enzyme counterscreen (CHIKV-NSP2). shares compounds with nsP2pro primary. Full-length CHIKV NSP2 protease enzymatic counterscreen. Potency, µM (highest dose often 50.7 µM), for inactives: at the highest dose activity change, negative = inhibition, actives largely listed as inhibitors. hit rate 39% among 410. AID 1964101, 2024; also: nearly all actives have a fitted effect of over 65% in size
Furin counter – Selectivity profile for inhibitors of NSP2Pro chikungunya virus (CHIKV): Human furin counterscreen. AID 1964102, 2024. hit rate 6% among 410. Potency, µM (series often up to 50.6 µM), for inactives: top-dose activity change, negative = inhibition, most hits filed as inhibitors. Recombinant human furin enzymatic counterscreen, fluorogenic substrate. shares compounds with nsP2pro primary
NS23 peptide cs – Selectivity profile for inhibitors of NSP2Pro chikungunya virus (CHIKV): Endogenous NS2/3 peptide Counterscreen; shares compounds with nsP2pro primary; Purified CHIKV nsP2 protease, endogenous NS2/3 peptide cleavage; Potency, µM (doses to about 51 µM), without a hit: top-dose activity change, negative = inhibition, actives largely listed as inhibitors; hit rate 34% among 410; also: nearly all actives have a fitted effect of over 55% in size
Papain counter – Selectivity profile for inhibitors of NSP2Pro chikungunya virus (CHIKV): Papain Counterscreen | shares compounds with nsP2pro primary | purified papain protease activity, enzymatic inhibition | Potency, µM (highest dose often 51 µM), for the others: at the highest dose activity change, negative = inhibition, usual class: inhibitors | hit rate 5% among 410 | AID 1964104, 2024
nsP2pro conf qHTS – Confirmatory qHTS for inhibitors of NSP2Pro chikungunya virus (CHIKV); AID 1964105, 2024; Potency, µM (series often up to 25.5 µM), for inactives: top-dose activity change, negative = inhibition, usual class: inhibitors; CHIKV nsP2 protease enzymatic activity, qHTS; hit rate 43% among 410; shares compounds with nsP2pro primary; also: nearly all actives have a fitted effect of over 75% in size
HCV NS3 counter – Selectivity profile for inhibitors of NSP2Pro chikungunya virus (CHIKV): NS34A-HCV Counterscreen | shares compounds with nsP2pro primary | HCV NS3/4A protease biochemical counterscreen | Potency, µM (top dose mostly 50.9 µM), usual class: inhibitors | hit rate 20% among 410; also: nearly all actives have a fitted effect of over 55% in size
Starred values were filed as active, the others as inactive; i = inactive; u = inconclusive; ! = not confirmed by another sample; [ ] = another dose, or the depositor's remark. The sample as a whole holds a higher share of hits than the screen did. Calls follow the shape of the full dose curve. % is scaled to controls: 0 for no effect and ±100 for the full control effect; potency is read from the fitted curve at half-maximal effect.

SMILES | nsP2pro primary | others
COc1cccc(N2C(=O)NC(=NC3CCCCC3)C23CCCN(CC2CCCCC2)C3)c1 (centres undefined) | -18%
CN(C1CCCc2ccccc21)S(=O)(=O)c1cccc(C(F)(F)F)c1 (centres undefined) | 2%
CN1Cc2c(Cl)cc(Cl)cc2[C@H](c2cccc(S(=O)(=O)NCCOCCOCCNC(=O)NCCCCNC(=O)NCCOCCOCCNS(=O)(=O)c3cccc([C@@H]4CN(C)Cc5c(Cl)cc(Cl)cc54)c3)c2)C1 | -18%
Cc1c(C(=O)OCC2CCCCO2)[nH]c2c1C(=O)CC(c1ccco1)C2 (centres undefined) | 7.9µM* | CHIKV nsP2 cell=15µM*;CHIKV NSP2 FL=-19%;Furin counter=u;NS23 peptide cs=-31%;Papain counter=-10%;nsP2pro conf qHTS=-3%;HCV NS3 counter=i
C=C1C(=O)OC2C1CCC1(C)C(O)CCC(=C)C21 (centres undefined) | 62%
Cc1ccc([S+](=O)([O-])N2CCCCC23Cc2ccccc2NC3=O)cc1 (centres undefined) | i
C[C@H](NC(=O)[C@H](Cc1ccccc1)NC(=O)OCc1ccccc1)C(=O)CF | u | CHIKV nsP2 cell=-6%;CHIKV NSP2 FL=u;Furin counter=1%;NS23 peptide cs=-10%;Papain counter=0.046µM*;nsP2pro conf qHTS=u;HCV NS3 counter=i
CCOc1ccc(CCNC(C)=O)cc1OCC | i
COc1cc2nc(N3CCN(C(=O)c4ccco4)C4CCCCC43)nc(N)c2cc1OC (centres undefined) | -16%
O=[S+]([O-])(Nc1ccc(N2CCNCC2)cc1)c1ccc(NCc2cccc(Cl)c2O)cc1 | i
CCN1CCN(c2ncc3c(n2)CCN(Cc2sccc2C)C3)CC1 | 7% | CHIKV nsP2 cell=u;CHIKV NSP2 FL=12µM*;Furin counter=-9%;NS23 peptide cs=u;Papain counter=-4%;nsP2pro conf qHTS=u;HCV NS3 counter=6.5µM*
O=[S+]([O-])(Nc1ccc(N2CCNCC2)cc1)c1ccc(NCc2ccc(Cl)cc2O)cc1 | -14%
Cc1nccn1C1(C(=O)O)CCN(Cc2ccc(-c3ccn[nH]3)o2)CC1 | -15%
c1ccc(-n2cc(-c3nnc4n3CCCCC4)c3ccccc32)cc1 | i
CCCCCC(O)/C=C/[C@@H]1C(CCCCCCC(=O)O)C(=O)C[C@@H]1O (some centres undefined) | -2%
O=C1Nc2ccccc2CN(CC2CC2)C12CCNC2 (centres undefined) | -7%[39.2 µM]
CCOC(=O)c1cnn(-c2ccc(NC(=O)C(Cl)=C(Cl)Cl)cc2)c1C(F)(F)F | -1%
CC(=O)c1ccc2c(c1)N(CCCN1CCN(CCO)CC1)c1ccccc1S2 | -9%
CN(Cc1ccccc1)C(=O)c1ccc(S(=O)(=O)Nc2ccccc2)cc1 | -1%
CC#CC(=O)N1CC[C@@H](n2c(=O)n(-c3ccc(Oc4ccccc4)cc3)c3c(N)ncnc32)C1 | -2%
C=C1C[C@]23C[C@H]1CC[C@H]2[C@@]1(C)CCC[C@@]2(C)C(=O)O[C@@H]([C@@H]3O)[C@@H]12 | -13%
O=C(c1ccc(OC(F)F)c(C#Cc2ccccn2)c1)N1Cc2cccnc2C1 | 2%
C=CCNc1nnc(-c2cccc3ccccc23)o1 | u | CHIKV nsP2 cell=26%;CHIKV NSP2 FL=23µM*;Furin counter=u;NS23 peptide cs=u;Papain counter=-4%;nsP2pro conf qHTS=7.1µM*;HCV NS3 counter=u
CCOC(=O)C1CCN(C(=O)Cn2ncc3c4ccccc4n(C)c3c2=O)CC1 | -15%
CN(C)c1ccc2nc(NC(=S)N3CCN(c4cccc(C(F)(F)F)c4)CC3)sc2c1 | i
SMILES | nsP2pro primary | others
CCOc1ccccc1NC(=O)C1=C(C)Nc2ncnn2C1c1sccc1C (centres undefined) | -15%
COc1ccc(Cl)cc1C(=O)Nc1ccc(-c2nnc3n2CCCCC3)cc1 | -2%
COc1ccc(-c2[nH]nc3ncc(C(=O)N4CCC(c5ccccc5)CC4)nc23)c(C)c1 | i
C/C=C(\C)C(=O)OC1C[C@@]2(COC(C)=O)O[C@H]2/C=C\[C@@]2(C)O[C@@H]2[C@H]2OC(=O)C(COC(C)=O)=C12 (some centres undefined) | 3.4µM* | CHIKV nsP2 cell=0%[17.6 µM];CHIKV NSP2 FL=u;Furin counter=-8%[17.3 µM];NS23 peptide cs=u;Papain counter=-9%[17.2 µM];nsP2pro conf qHTS=3.5µM*;HCV NS3 counter=u
COc1ccc(CN(Cc2ccccc2)C(=O)c2ccccc2O)cc1 | -13%
CNCc1ccc(C)c(NC(=O)c2ccc(Nc3nc(-c4ccccc4)c4ccccc4n3)cc2)c1 | 82%
C=C1C(=O)O[C@H]2[C@H]1[C@@H](OC(=O)/C(C)=C\C)C[C@]1(C)O[C@@H]1[C@H]1O[C@H]1C(=C)[C@H]2O | -4%
COc1ccc(S(=O)(=O)Nc2ccc(C)n(CC(=O)O)c2=O)cc1 | -11%
COCCn1c(C)cnc1CC1CCN(C(=O)c2c[nH]c3ccccc23)CC1 | i
CCNC(=O)c1ccc(-c2ccc3ncnc(NCc4nc(C)cs4)c3c2)o1 | i
Cc1cccc(C(=O)Nc2ccc3ncnc(N4CCCCC4)c3c2)c1 | 34%
Cc1ccc(S(=O)(=O)Nc2cnccc2C(=O)Nc2nc(-c3ccc(F)cc3)cs2)cc1 | i
O=S(=O)(Nc1nccs1)c1ccc(NCc2ccc(Br)cc2O)cc1 | -16%
Cc1cc(C(=O)CN2CCCC2)c(C)n1-c1ccc(F)cc1 | 5.6µM*! | CHIKV nsP2 cell=-13%;CHIKV NSP2 FL=14%;Furin counter=-7%;NS23 peptide cs=-14%;Papain counter=-19%;nsP2pro conf qHTS=-1%;HCV NS3 counter=i
Cc1ccc(C2(O)CCN(CCCC(=O)c3ccc(F)cc3)CC2)cc1 | -10%

Compound activity: PubChem, National Center for Advancing Translational Sciences (NCATS)
